About 4,000 (2.1%) of roughly 190,000 compounds were called active. No stated cut-off is given here; in the data, active means inhibition above about 58%; inactive means the rest, inconclusive results apart; tested in S. cerevisiae. The list comes from a sample in which actives are over-represented; it also holds similar structures and randomly drawn compounds.
Test: growth inhibition of WT strain, primary screen, mitochondrial fusion inhibitor project, WT and mutant strains, chemical genetic (AID 1362)
Settings: mitochondrial fusion phenotypic screen, at 10 µM
[1] = WT strain, growth inhibition, stronger effect = higher value

Row | Compound | inhibition [1] | inhibition (mutant strain inhibition) [%]
1 | c1ccc(Nc2nc(N3CCOCC3)c3ccccc3n2)cc1 | 44.7% (inactive) | 45.5
2 | c1ccc(-c2cn3cccnc3n2)cc1 | 7.76% (inactive) | -1.07
3 | O=C(Nc1ccc(Cl)cn1)c1ccc2c(c1)OCCO2 | 27.3% (inactive) | 29
4 | Cc1c(C(=O)N2CCCc3ccccc32)sc2nc(-c3ccccc3)cn12 | 9.55% (inactive) | 9.04
5 | S=c1nc(C23CC4CC(CC(C4)C2)C3)nc2sccn12 | 23.5% (inactive) | 16.9
6 | O=C(Nc1ccc(Cl)cc1)c1ccsn1 | 12.9% (inactive) | 28
7 | CCOCCCn1c(NN)nc2ccccc2c1=O | 4.28% (inactive) | 1.61
8 | CCC(=O)N(Cc1cc2ccccc2[nH]c1=O)c1ccc(OC)cc1 | -16% (inactive) | 1.27
9 | Cn1c(SCC(=O)Nc2ccc(Br)cc2F)nnc1-c1ccco1 | -5.72% (inactive) | -9.59
10 | Cc1cccc(NC(=S)Nc2ccc(Br)cc2)c1 | -2.23% (inactive) | -3.76
11 | COc1cc(NC(=O)c2ccccc2NS(=O)(=O)c2ccc(Cl)s2)cc(OC)c1 | 67.2% (active) | 46.5
12 | CCOC(=O)c1cc2cc(-c3c(C(=O)OCC)oc4cc(O)cc(O)c4c3=O)ccc2o1 | -4.08% (inactive) | -39.7
13 | CCOC(=O)C(C)Sc1nc2ccccc2c(=O)n1CC1CCCCC1 (stereo unspecified) | 21.8% (inactive) | -3.67
14 | Nc1ccc(Nc2ccccc2)cc1 | 74.9% (active) | 46
15 | Cc1nc(N2CCOCC2)c2c(C)c(C(=O)Nc3ccc(C(F)(F)F)cc3)sc2n1 | 47.4% (inactive) | -8.5
16 | CC(C)c1ccc(Nc2nnc(SCC(=O)c3nnc(-c4ccccc4)o3)s2)cc1 | 70.5% (active) | 55.7
17 | CCC(=O)Nc1ccc2nc(C)n(Cc3ccccc3Cl)c(=O)c2c1 | 62.4% (active) | 62.2
18 | Clc1ccc(COn2c(-c3ccc(Cl)cc3Cl)nc3ncccc32)cc1 | 73.2% (active) | 48.6
19 | Cc1ccc(NC2=C(Cl)C(=O)OC2OC(=O)c2ccccc2C)cc1 (stereo unspecified) | 72.2% (active) | 69
20 | O=C(Nc1ccc2nc3n(c(=O)c2c1)CCCCC3)c1ccccc1Cl | -2.99% (inactive) | -3.04
21 | CC(c1ccco1)N(C(=O)COc1ccccc1[N+](=O)[O-])c1ccccn1 (stereo unspecified) | 70.6% (active) | 2.58
22 | Cc1ccc(S(=O)(=O)/N=C(/Nc2ccc3[nH]c(=O)[nH]c3c2)c2ccccc2)cc1 | -20.3% (inactive) | 0.61

Row | Compound | inhibition [1] | inhibition (mutant strain inhibition) [%]
23 | COc1cc(CNc2ncn[nH]2)ccc1OCc1ccccc1C | -10% (inactive) | 6.17
24 | CCOC(=O)c1c(CN(C)C)n(-c2ccccc2)c2cc(Br)c(O)cc12 | 9.54% (inactive) | 7.76
25 | CC(C)N1C(=S)SC(C)(C)C1n1oc(=O)n(-c2ccc(Cl)c(Cl)c2)c1=O (stereo unspecified) | 76.3% (active) | 19.9
26 | O=C(NCCN1CCOCC1)Nc1cccc(Cl)c1 | -7.63% (inactive) | -3.81
27 | O=C(CCCN1C(=O)/C(=C/c2ccco2)SC1=S)Nc1ccccc1 | 1.95% (inactive) | -17.3
28 | CCCCn1c(=S)[nH]c2ccccc2c1=O | 4.59% (inactive) | 8.61
29 | CCC(C)CN1CCC(CO)(Cc2ccccc2Cl)CC1 (stereo unspecified) | 11.3% (inactive) | 4.97
30 | Cc1cc2ncn(CCCCOc3ccccc3)c2cc1C | 62.5% (active) | 44.6
31 | COc1cc(NC(=S)NCc2ccc(S(N)(=O)=O)cc2)cc(OC)c1 | -1.93% (inactive) | 4.18
32 | COc1ccc(OC)c(C(=O)c2ccc(C(=O)N3CCN(Cc4csc(C)n4)CC3)cc2)c1 | -23% (inactive) | 5.3
33 | Cn1nnnc1NCc1ccc(Cl)c(Cl)c1 | -2% (inactive) | 14.5
34 | CCOCCCNC(=S)N1CCC(NC(=O)C2CCCCC2)CC1 | 6.14% (inactive) | 2.16
35 | Cc1ccccc1CN1C[C@@H]2C[C@@H](c3ccc4nsnc4c3)N3CCC[C@@]23C1=O | 7.94% (inactive) | 5.04
36 | CC1CC(=S)Nc2ccccc2N1Cc1ccccc1 (stereo unspecified) | 65.9% (active) | 26.3
37 | N#Cc1cccc(Nc2c3c(nc4ccccc24)CCCC3)c1 | -0.59% (inactive) | 6.35
38 | CCC(C(=O)OCC(=O)Nc1c(Cl)cc(Cl)cc1Cl)c1ccccc1 (stereo unspecified) | 11.1% (inactive) | -9.47
39 | COc1ccc2c(c1)CCc1c(C(=O)N3CCCC3)noc1-2 | -10.3% (inactive) | -6.91
40 | CC(=O)c1cccc(-n2nnnc2SCC(=O)NNC(=O)C2CCCCC2)c1 | 6.05% (inactive) | 12.8
41 | COc1cc(NC(=O)CN(C)S(=O)(=O)c2ccc3nc(C)sc3c2)cc(OC)c1 | 5.19% (inactive) | 4.68
42 | CCC1(C)Cc2c(sc3nnn(CC(=O)Nc4ccc(Cl)cc4)c(=O)c23)CO1 (stereo unspecified) | 6.37% (inactive) | 8.2
43 | CC1=CC=CC2=N/C(=N\S(=O)(=O)c3ccc(F)cc3F)c3ccccc3CN12 | 7.93% (inactive) | -4.27
